{
  "source": "the supplement of paper PMC8728848",
  "experiment_in_all_cases": "glycan array binding signal (z-score within array); higher = stronger binding",
  "conditions_in_all_cases": "glycan notation: IUPAC condensed, linker removed",
  "key": {"[1]": {"target": "Gal3S(b1-4)Glc", "method_in_brief": "(§1)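 Columns mapping to the same glycan were averaged after glycan names were converted to IUPAC-condensed notation. The data come from 3228 arrays in the Consortium for Functional Glycomics database, limited to those with an available protein sequence. Binding is reported as a within-array Z-score averaged across arrays of one protein sequence and across linkers.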"}, "[2]": {"target": "Gal3S(b1-4)[Fuc(a1-3)]GlcNAc6S", "method_in_brief": "as §1"}, "[3]": {"target": "Gal3S6S(b1-4)GlcNAc6S", "method_in_brief": "as §1"}, "[4]": {"target": "Gal6S(b1-3)GlcNAc6S", "method_in_brief": "as §1"}, "[5]": {"target": "GalNAc(a1-3)Gal", "method_in_brief": "as §1"}, "[6]": {"target": "Glc(a1-6)Glc(a1-6)Glc(a1-6)Glc", "method_in_brief": "as §1"}, "[7]": {"target": "GlcNAc(a1-4)Gal(b1-4)GlcNAc(b1-3)Gal(b1-4)[Fuc(a1-3)]GlcNAc(b1-3)Gal(b1-4)[Fuc(a1-3)]GlcNAc", "method_in_brief": "as §1"}, "[8]": {"target": "GlcNAc(b1-2)Gal(b1-3)GalNAc", "method_in_brief": "as §1"}, "[9]": {"target": "GlcNAc(b1-2)[GlcNAc(b1-4)]Man(a1-3)[GlcNAc(b1-4)][GlcNAc(b1-2)[GlcNAc(b1-6)]Man(a1-6)]Man(b1-4)GlcNAc(b1-4)[Fuc(a1-6)]GlcNAc", "method_in_brief": "as §1"}, "[10]": {"target": "GlcNAc(b1-2)[GlcNAc(b1-6)]Man(a1-6)[GlcNAc(b1-2)Man(a1-3)]Man(b1-4)GlcNAc(b1-4)[Fuc(a1-6)]GlcNAc", "method_in_brief": "as §1"}, "[11]": {"target": "GlcNAc(b1-2)[GlcNAc(b1-6)]Man(a1-6)[GlcNAc(b1-4)][GlcNAc(b1-2)Man(a1-3)]Man(b1-4)GlcNAc(b1-4)GlcNAc", "method_in_brief": "as §1"}, "[12]": {"target": "GlcNAc(b1-3)Gal(b1-4)GlcNAc(b1-3)Gal(b1-4)GlcNAc(b1-3)Gal(b1-4)GlcNAc(b1-3)Gal(b1-4)GlcNAc(b1-2)Man(a1-3)[GlcNAc(b1-3)Gal(b1-4)GlcNAc(b1-3)Gal(b1-4)GlcNAc(b1-3)Gal(b1-4)GlcNAc(b1-3)Gal(b1-4)GlcNAc(b1-2)Man(a1-6)]Man(b1-4)GlcNAc(b1-4)[Fuc(a1-6)]GlcNAc", "method_in_brief": "as §1"}, "[13]": {"target": "GlcNAc(b1-3)Gal(b1-4)GlcNAc(b1-3)Gal(b1-4)GlcNAc(b1-3)Gal(b1-4)GlcNAc(b1-3)Gal(b1-4)GlcNAc(b1-2)[GlcNAc(b1-3)Gal(b1-4)GlcNAc(b1-3)Gal(b1-4)GlcNAc(b1-3)Gal(b1-4)GlcNAc(b1-3)Gal(b1-4)GlcNAc(b1-6)]Man(a1-6)[GlcNAc(b1-3)Gal(b1-4)GlcNAc(b1-3)Gal(b1-4)GlcNAc(b1-3)Gal(b1-4)GlcNAc(b1-3)Gal(b1-4)GlcNAc(b1-2)Man(a1-3)]Man(b1-4)GlcNAc(b1-4)[Fuc(a1-6)]GlcNAc", "method_in_brief": "as §1"}, "[14]": {"target": "GlcNAc(b1-3)Gal(b1-4)GlcNAc(b1-6)[Gal(b1-3)]GalNAc", "method_in_brief": "as §1"}, "[15]": {"target": "Man(b1-4)GlcNAc", "method_in_brief": "as §1"}, "[16]": {"target": "Neu5Ac(a2-3)Gal(b1-3)GlcNAc(b1-3)Gal(b1-4)GlcNAc", "method_in_brief": "as §1"}, "[17]": {"target": "Neu5Ac(a2-3)Gal(b1-3)[Fuc(a1-4)]GlcNAc(b1-3)Gal(b1-4)[Fuc(a1-3)]GlcNAc", "method_in_brief": "as §1"}, "[18]": {"target": "Neu5Ac(a2-3)Gal(b1-4)GlcNAc(b1-2)Man", "method_in_brief": "as §1"}, "[19]": {"target": "Neu5Ac(a2-3)Gal(b1-4)GlcNAc(b1-2)[Neu5Ac(a2-3)Gal(b1-4)GlcNAc(b1-4)]Man(a1-3)[GlcNAc(b1-4)][Neu5Ac(a2-3)Gal(b1-4)GlcNAc(b1-4)Man(a1-6)]Man(b1-4)GlcNAc(b1-4)GlcNAc", "method_in_brief": "as §1"}, "[20]": {"target": "Neu5Ac(a2-3)Gal(b1-4)GlcNAc(b1-3)Gal", "method_in_brief": "as §1"}, "[21]": {"target": "Neu5Ac(a2-3)Gal(b1-4)GlcNAc(b1-3)Gal(b1-4)GlcNAc(b1-2)Man(a1-3)[Neu5Ac(a2-3)Gal(b1-4)GlcNAc(b1-3)Gal(b1-4)GlcNAc(b1-2)Man(a1-6)]Man(b1-4)GlcNAc(b1-4)GlcNAc", "method_in_brief": "as §1"}, "[22]": {"target": "Neu5Ac(a2-3)Gal(b1-4)GlcNAc(b1-3)[Neu5Ac(a2-3)Gal(b1-4)GlcNAc(b1-6)]GalNAc", "method_in_brief": "as §1"}, "[23]": {"target": "Neu5Ac(a2-3)[GalNAc(b1-4)]Gal(b1-4)GlcNAc", "method_in_brief": "as §1"}, "[24]": {"target": "Neu5Ac(a2-3)[GalNAc(b1-4)]Gal(b1-4)GlcNAc(b1-3)GalNAc", "method_in_brief": "as §1"}, "[25]": {"target": "Neu5Ac(a2-6)Gal(b1-4)GlcNAc(b1-2)Man(a1-6)[Gal(b1-4)GlcNAc(b1-2)Man(a1-3)]Man(b1-4)GlcNAc(b1-4)GlcNAc", "method_in_brief": "as §1"}, "[26]": {"target": "Neu5Ac(a2-8)Neu5Ac(a2-3)[GalNAc(b1-4)]Gal(b1-4)Glc", "method_in_brief": "as §1"}, "[27]": {"target": "Neu5Ac9Ac(a2-6)Gal(b1-4)GlcNAc", "method_in_brief": "as §1"}, "[28]": {"target": "Neu5Gc(a2-3)Gal(b1-3)GlcNAc", "method_in_brief": "as §1"}},
  "note": "The full list was thinned out, with the strongest signals kept by preference.",
  "data": [
    {"binder": "Tp0751, 83732 (protein) MSYYHHHHHHLESTSLYKKAGFQHGHVPPRRIPPHDTFGALPTAALPSNARDTAAHPSDTADNTSGSSTTTDPRSHGNAPPAPVGGAAQTHTQPPVQTAMRIALWNRATHGEQGALQHLLAGLWIQTEISPNSGDIHPLLFFDREHAEITFSRASVQEIFLVDSAHTHRKTVSFLTRNTAISSIRRRLEVTFESHEVIHVRAVEDVARLKIGSTSMWDGQYTRYHAGPASAPSP", "values": [
      {"measurement": "glycan array binding signal (z-score)", "setting": "[1]", "result": 5.83},
      {"measurement": "glycan array binding signal (z-score)", "setting": "[2]", "result": 1.94},
      {"measurement": "glycan array binding signal (z-score)", "setting": "[3]", "result": 2.54},
      {"measurement": "glycan array binding signal (z-score)", "setting": "[4]", "result": 2.18},
      {"measurement": "glycan array binding signal (z-score)", "setting": "[5]", "result": -0.699},
      {"measurement": "glycan array binding signal (z-score)", "setting": "[6]", "result": 1.24},
      {"measurement": "glycan array binding signal (z-score)", "setting": "[7]", "result": 1.63},
      {"measurement": "glycan array binding signal (z-score)", "setting": "[8]", "result": -0.378},
      {"measurement": "glycan array binding signal (z-score)", "setting": "[9]", "result": -0.299},
      {"measurement": "glycan array binding signal (z-score)", "setting": "[10]", "result": 0.781},
      {"measurement": "glycan array binding signal (z-score)", "setting": "[11]", "result": -0.584},
      {"measurement": "glycan array binding signal (z-score)", "setting": "[12]", "result": -0.326},
      {"measurement": "glycan array binding signal (z-score)", "setting": "[13]", "result": -0.088},
      {"measurement": "glycan array binding signal (z-score)", "setting": "[14]", "result": -0.81},
      {"measurement": "glycan array binding signal (z-score)", "setting": "[15]", "result": -0.599},
      {"measurement": "glycan array binding signal (z-score)", "setting": "[16]", "result": 0.058},
      {"measurement": "glycan array binding signal (z-score)", "setting": "[17]", "result": 0.658},
      {"measurement": "glycan array binding signal (z-score)", "setting": "[18]", "result": 6.75},
      {"measurement": "glycan array binding signal (z-score)", "setting": "[19]", "result": -0.386},
      {"measurement": "glycan array binding signal (z-score)", "setting": "[20]", "result": -0.332},
      {"measurement": "glycan array binding signal (z-score)", "setting": "[21]", "result": 0.542},
      {"measurement": "glycan array binding signal (z-score)", "setting": "[22]", "result": -0.246},
      {"measurement": "glycan array binding signal (z-score)", "setting": "[23]", "result": -0.76},
      {"measurement": "glycan array binding signal (z-score)", "setting": "[24]", "result": 0.098},
      {"measurement": "glycan array binding signal (z-score)", "setting": "[25]", "result": -0.478},
      {"measurement": "glycan array binding signal (z-score)", "setting": "[26]", "result": -0.022},
      {"measurement": "glycan array binding signal (z-score)", "setting": "[27]", "result": -0.145},
      {"measurement": "glycan array binding signal (z-score)", "setting": "[28]", "result": 0.052}
    ]}
  ]
}
